Bioassay records from PubChem BioAssay.
In the library only some 2.2% were active in any assay of this set; here they are far more common.
RTF Ca sens act: cardiac RTF calcium sensitization; P19429+P45379; IANBD-labeled TnC RTF fluorescence at EC20 calcium; 0% EC20 calcium, 100% full calcium; activation, % at 7.2 µM; 340,000 compounds, 0.24% hits;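 active means activation above the mean over all tested compounds plus 3 SD, cut at about 30% in these data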;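 further: rise in fluorescence read as greater calcium sensitivity of cardiac thin filaments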
CRFBP-R2 block: blocks CRF-induced signaling of the CRF-BP/CRF-R2 complex. HEK293 CRF-R2/CRF-BP, CRF-induced calcium fluorescence. inhibition, % at 11.8 µM. 350,000 compounds, 0.59% hits. AID 588475;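 active means inhibition of the ligand-induced calcium signal above about 50% at the single tested concentration, limit read from the data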
Myeloid diff MLP: promotes myeloid progenitor differentiation; ER-HoxA9 myeloid progenitors, lysozyme-GFP differentiation, flow cytometry; calls only at 10 µM; 360,000 compounds, 1% hits;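 active means normalized GFP-positive differentiation at or above the plate's own cutoff, the solvent-only control mean plus 3 SD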;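 further: cells exposed to compound for four days before flow analysis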
CRFR2-BP ag: CRF-BP/CRF-R2 complex agonism; HEK293 CRF-R2/CRF-BP, calcium dye fluorescence (FLIPR); percent of saturating CRF peptide response; AID 588473; 350,000 compounds, 0.46% hits; activation, % at 13.2 µM;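 active means activation of at least 50%, plus an integration ratio under a set limit after plate pattern correction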;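 further: plate controls were neutral control wells without compound for no effect and CRF at EC100 for full effect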
RTF Ca sens inh: cardiac RTF calcium desensitization; 340,000 compounds, 0.12% hits; AID 493244; inhibition, % at 7.15 µM; IANBD-labeled cardiac RTF, Ca2+ fluorescence; P19429+P45379;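 active means inhibition above the mean inhibition of all tested compounds plus 3 SD, cut at about 17% in these data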;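 further: assay run at fixed EC70 calcium of 1.6 mM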
Active calls of the source: *.

`COc1ccccc1N1CC(C(=O)OCC(=O)Nc2c(C)cccc2C)CC1=O` (stereo not drawn) gave RTF Ca sens act -4.0, CRFBP-R2 block -19.9, Myeloid diff MLP inactive, CRFR2-BP ag -1.1 and RTF Ca sens inh -0.7.
Screening CC1(C)CNc2cc(N)ccc2S1 returned RTF Ca sens act 1.5, CRFBP-R2 block -9.9, Myeloid diff MLP active, CRFR2-BP ag 1.9 and RTF Ca sens inh -1.6.
Screening Cc1cccc(C)c1NC(=O)Cn1cc(C=O)c2ccccc21 returned RTF Ca sens act 2.3, CRFBP-R2 block 4.1, Myeloid diff MLP inactive, CRFR2-BP ag -0.7 and RTF Ca sens inh 5.5.
`Cc1c(C(=O)NCc2ccc([N+](=O)[O-])cc2)sc(=O)n1Cc1ccc2c(c1)OCO2` gave Myeloid diff MLP inactive.
For Cc1c(CCC(=O)NCCCCCC(=O)O)c(=O)oc2c(C)c3oc4c(c3cc12)CCCC4 the results were RTF Ca sens act -3.3, CRFBP-R2 block -18.2, Myeloid diff MLP inactive, CRFR2-BP ag -1.0 and RTF Ca sens inh -5.8.
`CCc1ccccc1OCC(=O)Nc1ccc(N2CCCC2)cc1C` gave RTF Ca sens act -14.8, CRFBP-R2 block 5.4, Myeloid diff MLP active, CRFR2-BP ag -0.3 and RTF Ca sens inh -11.6.
Screening CC1=NN(C(N)=S)C(=O)C1N=Nc1ccc(S(N)(=O)=O)cc1 (stereo not drawn) returned RTF Ca sens act -2.2, CRFBP-R2 block 2.3, Myeloid diff MLP inactive, CRFR2-BP ag -1.9 and RTF Ca sens inh 2.4.
CN(C)c1ccc(-c2ccnc3c2CC(C)(C(=O)NCC2CC2)O3)cc1 (stereo not drawn) was read as Myeloid diff MLP inactive.
Screening CCc1ccc(NC(=O)CCCN2C(=S)NC(C)(C)CC2C)cc1 (stereo not drawn) returned RTF Ca sens act -2.9, CRFBP-R2 block -8.5, Myeloid diff MLP inactive, CRFR2-BP ag -2.4 and RTF Ca sens inh -6.6.
For COC(=O)N/N=C\c1ccc(-c2cc(Cl)c(Cl)cc2Cl)o1 the results were RTF Ca sens act -11.9, CRFBP-R2 block -13.9, Myeloid diff MLP inactive, CRFR2-BP ag -0.9 and RTF Ca sens inh 1.7.
CCn1c(=NC(=O)CCS(=O)(=O)c2ccccc2)sc2cccc(OC)c21 was read as RTF Ca sens act -2.5, CRFBP-R2 block -3.6, Myeloid diff MLP inconclusive, CRFR2-BP ag 0.9 and RTF Ca sens inh -1.4.
Screening CC(=O)N1N=C(C)CC1c1ccc(OCc2ccccc2)cc1 (stereo not drawn) returned RTF Ca sens act -4.3, CRFBP-R2 block 52.3*, Myeloid diff MLP inactive, CRFR2-BP ag -4.6 and RTF Ca sens inh 4.1.
Screening O=C1c2ccccc2-c2nnc(-c3ccc(O)cc3)cc21 returned RTF Ca sens act 9.4, CRFBP-R2 block 103.1*, Myeloid diff MLP inactive, CRFR2-BP ag -1.1 and RTF Ca sens inh -5.8.
Screening CCOc1ccc(NC(=O)CN(C)C(=O)c2cc3c(s2)CCC3)cc1OCC returned CRFBP-R2 block 13.9, Myeloid diff MLP inactive and CRFR2-BP ag -1.3.
CC1(c2ccc(OC(F)F)cc2)NC(=O)N(CC(=O)Nc2ccc(Cl)cc2F)C1=O (stereo not drawn) was read as RTF Ca sens act -2.7, CRFBP-R2 block -48.2, Myeloid diff MLP inactive, CRFR2-BP ag 34.3 and RTF Ca sens inh 2.6.
`O=C(CN1C2CCCC1CC(NC(=O)C1CCCCC1)C2)Nc1ccccc1C(F)(F)F` (stereo not drawn) gave RTF Ca sens act -3.4, CRFBP-R2 block 15.8, Myeloid diff MLP active, CRFR2-BP ag 0.2 and RTF Ca sens inh -18.4.
COc1ccc(NS(=O)(=O)c2ccc(C(=O)N3CCC(C)CC3)cc2)cc1 was read as RTF Ca sens act 0.0, CRFBP-R2 block -8.8, Myeloid diff MLP inactive, CRFR2-BP ag 65.1* and RTF Ca sens inh -4.5.
COC(=O)[C@@H](NC(=O)NCc1cccs1)C(C)C was read as RTF Ca sens act 0.6, CRFBP-R2 block -12.1, Myeloid diff MLP inactive, CRFR2-BP ag -0.4 and RTF Ca sens inh -3.4.
Cc1ccc2oc(=O)c(/C=C(\O)c3cccs3)nc2c1 was read as RTF Ca sens act 5.1, CRFBP-R2 block -80.4, Myeloid diff MLP inactive, CRFR2-BP ag 120.0* and RTF Ca sens inh 0.5.
Screening CCOc1ccc(CNC(=O)c2ccc(Sc3ccc(C)cc3)c(NC(C)=O)c2)cc1 returned RTF Ca sens act -3.9, CRFBP-R2 block 24.7, Myeloid diff MLP inactive, CRFR2-BP ag 2.3 and RTF Ca sens inh -0.6.
For Cn1c(=O)c(C(=O)COc2ccc(C#N)cc2)c(N)n(Cc2ccccc2)c1=O the results were RTF Ca sens act -0.1, CRFBP-R2 block 24.1, Myeloid diff MLP inactive, CRFR2-BP ag 55.0* and RTF Ca sens inh -4.4.
For O=C(CN1C(=O)NC2(CCCc3ccccc32)C1=O)c1ccc(F)cc1 (stereo not drawn) the results were RTF Ca sens act -2.4, CRFBP-R2 block -9.9, Myeloid diff MLP inactive, CRFR2-BP ag 0.1 and RTF Ca sens inh -3.6.
For COc1cccc(C2c3cc4c(cc3OC(N3CCOCC3)C2C)OCO4)c1O (stereo not drawn) the results were RTF Ca sens act -1.3, CRFBP-R2 block 23.0, Myeloid diff MLP active, CRFR2-BP ag -0.5 and RTF Ca sens inh -2.8.
For O=C(CSc1nc2ncc(Cl)cc2[nH]1)c1c[nH]c2ccccc12 the results were RTF Ca sens act 2.0, CRFBP-R2 block -6.7, Myeloid diff MLP active, CRFR2-BP ag 1.8 and RTF Ca sens inh 3.2.
`O=C1NC2(CCCCCC2)C(=O)N1Cc1ccccc1` gave RTF Ca sens act 1.7, CRFBP-R2 block -4.3, Myeloid diff MLP inactive, CRFR2-BP ag 1.2 and RTF Ca sens inh -9.7.
CC1(C(=O)Nc2ccc3[nH]ncc3c2)CCN1C(=O)C/C=C/c1ccccc1 (stereo not drawn) was read as Myeloid diff MLP active.
Screening Cc1ccc(C2=NN(C(=O)c3cccs3)C(c3ccccc3O)C2)cc1 (stereo not drawn) returned RTF Ca sens act -1.5, CRFBP-R2 block 74.7*, Myeloid diff MLP inactive, CRFR2-BP ag -2.1 and RTF Ca sens inh -7.3.
`COc1ccc(N2CCN(C(=O)C3Cc4ccccc4CN3C(=O)c3ccccc3)CC2)cc1` (stereo not drawn) gave RTF Ca sens act -1.1, CRFBP-R2 block 13.3, Myeloid diff MLP active, CRFR2-BP ag -5.3 and RTF Ca sens inh -5.0.
For COc1cccc(OC)c1C(=O)OCC(=O)NCCNC(=O)COC(=O)c1c(OC)cccc1OC the results were CRFBP-R2 block 0.1, Myeloid diff MLP inactive and CRFR2-BP ag -0.4.
`CNC(=O)c1ccc(-c2sc3nc(N4CCOCC4)c4c(c3c2N)CC(C)(C)OC4)o1` gave RTF Ca sens act -0.5, CRFBP-R2 block -14.7, Myeloid diff MLP inactive, CRFR2-BP ag 1.4 and RTF Ca sens inh -9.1.
